In PubChem BioAssay (Tox21):
Results filed as inconclusive are left out. Activity calls are given as the source filed them. Unless noted, calls come from the whole dose curve; as a rule, active = well fitted curve in the direction sought with a large enough effect in the repeat runs; inconclusive = weak or mixed curves; inactive = no such curve, though single readings can be large; an effect the other way counts as inactive or inconclusive.

Tests used:
[1] = qHTS assay to identify small molecule antagonists of the constitutive androstane receptor (CAR) signaling pathway - cell viability counter screen (AID 1224837); note: nearly all actives have a fitted effect of over 45% in size
In short: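 To flag cytotoxic false antagonists, HepG2 hCAR/CYP2B6-2.2kb cells were treated 23 hr with 15-concentration compound series and 50 nM CITCO at 37 C/5% CO2; CellTiter-Fluor fluorescence was the measured end point.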

[2] = molecular target: Nuclear receptor subfamily 1 group I member 3 (Homo sapiens) (UniProt Q14994); experiment: qHTS assay to identify small molecule agonists of the constitutive androstane receptor (CAR) signaling pathway (AID 1224839); note: nearly all actives have a fitted effect of over 15% in size; note: potency is the fitted concentration of half-maximal effect;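 for activation: HepG2 cells stably carrying human CAR and a CYP2B6 luciferase reporter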
In short: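 In this screen, CAR-driven CYP2B6 promoter activity is measured by luminescence in HepG2-CYP2B6-hCAR cells after 24 h with test compounds and 0.75 uM PK11195 (final concentration).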

[3] = qHTS assay to identify small molecule antagonists of the estrogen related receptor signaling pathway with the pleiotropic PPARgamma coactivator (PGC) from Tox21 10K library (AID 1224841; call rule not given here; note: actives are mostly falling curves and most rising ones were filed inactive; nearly all actives have a fitted effect of over 50% in size)
In short: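 Test chemicals dissolved in DMSO were applied to pre-incubated (6 h) PGC/ERR cells at 2,000 cells/well for an 18 h, 37 C treatment; reporter luminescence was then read using One-Glo.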

[4] = qHTS assay to identify small molecule agonists of the estrogen related receptor signaling pathway with the pleiotropic PPARgamma coactivator (PGC) from Tox21 10K library (AID 1224842); note: nearly all actives have a fitted effect of over 15% in size
In short: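 PGC/ERR reporter cell line, 2,000 cells per well, incubated 6 h at 37 C before 23 nL compound in DMSO was added. After 18 h at 37 C, One-Glo luminescence read following 30 min at room temperature.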

[5] = molecular target: Thyrotropin receptor (Homo sapiens) (UniProt P16473); experiment: qHTS assay to identify small molecule agonists of the thyroid stimulating hormone receptor (TSHR) signaling pathway (AID 1224843; calls by dose curve; note: nearly all actives have a fitted effect of over 45% in size; note: potency is the fitted concentration of half-maximal effect)
In short: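 HEK293/TSHR, 800 cells/well; cpd 30 min RT; add cAMP-d2 + anti-cAMP-cryptate, 1 h RT; fluorescence read on plate reader. 15-pt titration, n=3.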

[6] = qHTS assay to identify small molecule agonists of the hypoxia (HIF-1) signaling pathway - cell viability counter screen (AID 1224844; calls by dose curve; note: nearly all actives have a fitted effect of over 50% in size)
In short: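 HRE-bla ME-180; 0.5% dFBS; cpd 17 h, 37C, 5% CO2; CellTiter-Glo lum., 30 min RT, post-FRET read, same wells.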

[7] = qHTS assay to identify small molecule agonists of H2AX (AID 1224845; active = well fitted activation curve with a large enough effect in the signal ratio in the repeat runs, not every such curve was filed as active; the % refers to the signal ratio)
In short: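 Wild-type CHO-K1 cells, plated overnight, exposed 3hr at 37C to 15 concentrations (0.76% DMSO final). Lysed, then HTRF anti-pH2AX (S139) cryptate and anti-H2AX-d2 antibodies, 24 hr room temperature; 665/620 nm emission read.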

[8] = qHTS assay to identify small molecule agonists of the hypoxia (HIF-1) signaling pathway (AID 1224846; active = well fitted activation curve with a large enough effect in the signal ratio in the repeat runs, not every such curve was filed as active; the % refers to the signal ratio)
In short: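 Reporter induction in HRE-bla ME-180 cells is taken as agonism: cells sit 5 hrs after plating, receive compounds or DMSO only, incubate 17 hrs at 37C under 5% CO2, and are loaded with CCF4-AM for beta-lactamase FRET measurement.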

[9] = qHTS assay to identify small molecule agonists of H2AX - cell viability counter screen (AID 1224847; calls by dose curve; note: top concentration of the series differs between compounds; nearly all actives have a fitted effect of over 30% in size)
In short: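 Read-out: CellTiter-Glo luminescence, 30 min RT. Cells: wild-type CHO-K1, 1000/well, 10% FBS, plated overnight at 37C. Treatment: 15 concentrations, 3 hr, 37C, 0.76% DMSO.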

[10] = qHTS assay to identify small molecule antagonists of the estrogen related receptor (ERR) signaling pathway from Tox21 library (AID 1224848); note: nearly all actives have a fitted effect of over 50% in size; note: potency is the fitted concentration of half-maximal effect
In short: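 Compounds dissolved in DMSO are pin-transferred onto ERR reporter cells (2,000 per well) that have settled for 6 h at 37 C. Plates then incubate 18 h at 37 C before ONE-Glo luciferase reagent and a luminescence read 30 min later.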

[11] = qHTS assay to identify small molecule agonists of the estrogen related receptor (ERR) signaling pathway from Tox21 library (AID 1224849; calls by dose curve; note: nearly all actives have a fitted effect of over 15% in size); settings: ERR reporter cell line, ONE-Glo luciferase, 18 h; at 92.4 µM (top of the series) unless noted
In short: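 Tox21 compounds tested for ERR agonism in an NTP reporter cell line: 18 h treatment at 37 C, then ONE-Glo luminescence.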

[12] = qHTS RealTime-Glo MT Cell Viability Assay in HepG2 cells - 24 hour (AID 1224867); note: nearly all actives have a fitted effect of over 50% in size
In short: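 Cell number in HepG2 cultures estimated from NanoLuc luminescence generated by metabolic reduction of a prosubstrate by living cells. The homogeneous, nonlytic format allowed repeated reads at 0, 8, 16, 24, 32 and 40 h of compound exposure.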

[13] = qHTS RealTime-Glo MT Cell Viability Assay in HEK293 cells - 32 hour (AID 1224868); note: nearly all actives have a fitted effect of over 50% in size; note: potency is the fitted concentration of half-maximal effect
In short: (§1)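 Homogeneous bioluminescent viability format in HEK293 cells (600 cells/well). Following 5 h at 37 C/5% CO2, 23 nL compound was pintooled; the signal was measured repeatedly during 40 h incubation.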

[14] = A CellTox Green Cytotoxicity Assay to monitor cytotoxicity in HEK293 cells - 0 hour (AID 1224869); note: nearly all actives have a fitted effect of over 50% in size
In short: (§2)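 Tox21 screen in HEK293: membrane-impermeant cyanine dye fluoresces on binding dead-cell DNA; compound pinned 5 h post-seeding, plates held at 37 C, signal read repeatedly through 40 h.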

[15] = qHTS RealTime-Glo MT Cell Viability Assay in HepG2 cells - 40 hour (AID 1224870); note: nearly all actives have a fitted effect of over 50% in size
In short: (§3)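 HepG2 cells (600/well) mixed with RealTime-Glo MT reagent, settled 5 h at 37 C/5% CO2 before compound addition. Nonlytic NanoLuc luminescence from viable-cell prosubstrate reduction read repeatedly during 40 h treatment at 37 C.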

[16] = A CellTox Green Cytotoxicity Assay to monitor cytotoxicity in HEK293 cells - 40 hour (AID 1224871); note: nearly all actives have a fitted effect of over 45% in size
In short: as §2

[17] = qHTS RealTime-Glo MT Cell Viability Assay in HEK293 cells - 16 hour (AID 1224872); note: nearly all actives have a fitted effect of over 50% in size; note: potency is the fitted concentration of half-maximal effect
In short: as §1

[18] = qHTS RealTime-Glo MT Cell Viability Assay in HepG2 cells - 8 hour (AID 1224873); note: nearly all actives have a fitted effect of over 55% in size
In short: as §3

[19] = qHTS assay to identify small molecule antagonists of the estrogen related receptor signaling pathway with the pleiotropic PPARgamma coactivator (PGC) from Tox21 10K library - cell viability counter screen (AID 1224840; active = well fitted cell-killing curve with a large enough effect in the repeat runs, not every such curve was filed as active; note: nearly all actives have a fitted effect of over 40% in size)
In short: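 Seeded PGC/ERR cells (2,000/well, 6 h, 37 C/5% CO2) get compound by pin tool; 17.5 h incubation at 37 C; CellTiter-Fluor added, 30 min, fluorescence measured.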

[20] = molecular target: Nuclear receptor subfamily 1 group I member 3 (Homo sapiens) (UniProt Q14994); experiment: qHTS assay to identify small molecule antagonists of the constitutive androstane receptor (CAR) signaling pathway (AID 1224838);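 note: HepG2 cells stably expressing hCAR with CYP2B6 luciferase reporter stimulated by CITCO; nearly all actives have a fitted effect of over 40% in size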
In short: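 Human hepatoma HepG2 cells expressing hCAR and a CYP2B6 promoter (2.2 kb) luciferase construct; compound titration (15 points) with 50 nM CITCO final, 24 h at 37 C/5% CO2; luminescence via ONE-Glo after 30 min at room temperature.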
% is set by controls: 0 for no effect and ±100 for the full control effect.

Chain of Thyrotropin receptor (Homo sapiens) (P16473 whole entry, looked up): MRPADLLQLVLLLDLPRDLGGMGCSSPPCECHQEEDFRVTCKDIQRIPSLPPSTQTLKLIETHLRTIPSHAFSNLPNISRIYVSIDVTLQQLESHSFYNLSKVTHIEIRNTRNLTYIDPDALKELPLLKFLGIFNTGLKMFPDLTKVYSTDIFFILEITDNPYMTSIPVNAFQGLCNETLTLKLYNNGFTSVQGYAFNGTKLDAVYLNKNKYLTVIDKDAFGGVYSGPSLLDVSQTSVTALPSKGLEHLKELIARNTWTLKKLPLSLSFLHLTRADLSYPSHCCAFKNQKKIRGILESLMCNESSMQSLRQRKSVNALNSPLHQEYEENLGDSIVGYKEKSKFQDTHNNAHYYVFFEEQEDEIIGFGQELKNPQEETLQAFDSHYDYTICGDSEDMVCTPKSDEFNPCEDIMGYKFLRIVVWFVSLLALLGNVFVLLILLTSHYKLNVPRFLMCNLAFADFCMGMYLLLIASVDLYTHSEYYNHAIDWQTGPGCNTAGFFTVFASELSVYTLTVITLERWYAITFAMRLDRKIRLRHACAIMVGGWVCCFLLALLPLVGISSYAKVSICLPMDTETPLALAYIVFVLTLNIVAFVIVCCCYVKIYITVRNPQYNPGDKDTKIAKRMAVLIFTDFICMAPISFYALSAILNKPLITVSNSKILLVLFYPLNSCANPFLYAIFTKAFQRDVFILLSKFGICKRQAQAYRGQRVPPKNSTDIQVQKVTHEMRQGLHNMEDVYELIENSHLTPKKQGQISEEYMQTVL
Chain of Nuclear receptor subfamily 1 group I member 3 (Homo sapiens) (Q14994 whole entry, looked up): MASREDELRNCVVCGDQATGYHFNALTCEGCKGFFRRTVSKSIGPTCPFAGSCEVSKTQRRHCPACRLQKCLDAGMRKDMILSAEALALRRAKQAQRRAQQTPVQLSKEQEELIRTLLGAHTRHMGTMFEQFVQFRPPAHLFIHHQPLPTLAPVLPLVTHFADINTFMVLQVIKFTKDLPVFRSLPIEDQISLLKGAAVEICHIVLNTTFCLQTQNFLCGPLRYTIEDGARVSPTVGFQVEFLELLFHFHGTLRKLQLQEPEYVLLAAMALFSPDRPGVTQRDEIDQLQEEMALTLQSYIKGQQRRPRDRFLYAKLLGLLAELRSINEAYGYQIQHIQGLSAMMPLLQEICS

CCOC(/C=C(\C)CCC=C(C)C)OCC
inactive: Potency [1] | Potency [2] | Potency [3] | Potency [4] | Potency [5] | Potency [6] | Potency [7] | outcome [8] | Potency [9] | Potency [10] | activity change, positive = activation [11] 4.73% | Potency [12] | Potency [13] | Potency [14] | Potency [15] | Potency [16] | Potency [17] | Potency [18]

[O]=[Zr]
inactive: Potency [1] | Potency [19] | Potency [3] | Potency [4] | Potency [7] | outcome [8] | Potency [9] | Potency [10] | activity change, positive = activation [11] 5.09% | Potency [12] | Potency [13] | Potency [15] | Potency [16] | Potency [17] | Potency [18]

Clc1cc(Cl)c(-c2c(Cl)c(Cl)cc(Cl)c2Cl)cc1Cl
inactive: Potency [1] | Potency [19] | Potency [3] | Potency [5] | Potency [7] | outcome [8] | Potency [10] | activity change, positive = activation [11] 21.1% [at 42.5 µM] | Potency [12] | Potency [16] | Potency [18]

CCC(=O)OCCc1ccccc1
inactive: Potency [1] | Potency [2] | Potency [19] | Potency [6] | Potency [7] | outcome [8] | Potency [12] | Potency [13] | Potency [14] | Potency [16] | Potency [18]

CC(C)N=C(N)/N=C(\N)Nc1ccc(Cl)cc1
inactive: Potency [1] | Potency [19] | Potency [3] | Potency [4] | Potency [6] | activity change, positive = activation [11] -24.8% [at 42.5 µM] | Potency [12] | Potency [14] | Potency [15] | Potency [16] | Potency [18]
active: Potency [13] 26.8 µM

Cc1ccc2ccc3cccc4ccc1c2c34
inactive: Potency [1] | Potency [3] | Potency [5] | Potency [6] | Potency [7] | outcome [8] | Potency [9] | activity change, positive = activation [11] -32.5% | Potency [12] | Potency [14] | Potency [15] | Potency [17]
active: Potency [2] 30.6 µM

CC(=O)OC1CCCCC1
inactive: Potency [1] | Potency [19] | Potency [4] | Potency [5] | Potency [6] | outcome [8] | Potency [9] | Potency [10] | activity change, positive = activation [11] 5.62% | Potency [12] | Potency [13] | Potency [14] | Potency [16] | Potency [17] | Potency [18]

CCc1ccc(C)nc1
inactive: Potency [1] | Potency [2] | Potency [5] | Potency [6] | Potency [7] | outcome [8] | Potency [12] | Potency [13] | Potency [14] | Potency [17] | Potency [18]

CC(CN(C)C)CN1c2ccccc2CCc2ccccc21 (stereo unspecified)
inactive: Potency [1] | Potency [19] | Potency [7] | Potency [9] | Potency [12] | Potency [14] | Potency [15] | Potency [17] | Potency [18]

Cc1cc(C)c(C=O)c(C)c1
inactive: Potency [1] | Potency [19] | Potency [5] | Potency [6] | Potency [7] | outcome [8] | Potency [9] | Potency [12] | Potency [13] | Potency [14] | Potency [16] | Potency [17]

CCCCCCCCCC(=O)N(C)C
inactive: Potency [20] | Potency [19] | Potency [3] | Potency [4] | Potency [5] | Potency [6] | outcome [8] | Potency [9] | Potency [10] | Potency [12] | Potency [13] | Potency [14] | Potency [15] | Potency [17] | Potency [18]
active: Potency [2] 55.3 µM

CC1CCCCN1CCCOC(=O)c1ccc(OC2CCCCC2)cc1 (stereo unspecified)
active: Potency [5] 26.6 µM | Potency [10] 11.9 µM | Potency [13] 21.3 µM | Potency [17] 15.1 µM
inactive: Potency [1] | Potency [3] | Potency [4] | Potency [6] | Potency [7] | outcome [8] | Potency [9] | Potency [14] | Potency [18]

Cc1cccc(Br)c1
inactive: Potency [1] | Potency [5] | Potency [7] | outcome [8] | Potency [12] | Potency [13] | Potency [14] | Potency [15] | Potency [16] | Potency [17] | Potency [18]

O=C(O)CCn1c2c(c3ccccc31)C[C@H](NS(=O)(=O)c1ccc(F)cc1)CC2
inactive: Potency [1] | Potency [19] | Potency [6] | Potency [9] | Potency [12] | Potency [13] | Potency [16] | Potency [17] | Potency [18]

CCCCCCCC(C)=O
inactive: Potency [1] | Potency [19] | Potency [5] | Potency [6] | Potency [7] | outcome [8] | Potency [9] | Potency [12] | Potency [13] | Potency [15] | Potency [16] | Potency [17] | Potency [18]

Cc1cn[nH]c1
inactive: Potency [1] | Potency [19] | Potency [5] | Potency [7] | outcome [8] | Potency [9] | Potency [12] | Potency [13] | Potency [14] | Potency [15] | Potency [16] | Potency [18]

Cc1cc(=O)[nH]c(=O)[nH]1
inactive: Potency [1] | Potency [19] | Potency [5] | Potency [6] | Potency [7] | outcome [8] | Potency [12] | Potency [13] | Potency [15] | Potency [16] | Potency [17] | Potency [18]

Clc1cccnc1
inactive: Potency [1] | Potency [19] | Potency [5] | Potency [6] | Potency [7] | outcome [8] | Potency [9] | Potency [12] | Potency [13] | Potency [14] | Potency [15] | Potency [16] | Potency [17]
